Measured values: PubChem BioAssay (Tox21)
Where “and” joins values, the source holds several entries; their conditions need not be identical. Equal values may be shown once. Results filed as inconclusive are left out. A structure can be active in one record and inactive in another. Calls of active or inactive are those of the source. Unless noted, the call rests on the fitted dose curve; in most records, active means well fitted curve in the direction sought with a large enough effect in the repeat runs; inconclusive means weak or mixed curves; inactive means no such curve, though single readings can be large; an effect the other way counts as inactive or inconclusive.

How the values were obtained:
[1] = qHTS assay for small molecules that induce genotoxicity in human embryonic kidney cells expressing luciferase-tagged ATAD5 (AID 651632); further: nearly all actives have a fitted effect of over 15% in size; further: potency means the concentration at half of the fitted maximal effect
In short: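 Cells were seeded at 2,000 per well, dosed with compound, and incubated 16 hr at 37C in 5% CO2. Luciferase activity was then quantified after a 30 min room-temperature incubation with Amplite.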

[2] = qHTS assay for small molecule agonists of the p53 signaling pathway - cell viability (AID 651633; calls by dose curve; further: nearly all actives have a fitted effect of over 30% in size; further: potency means the concentration at half of the fitted maximal effect)
In short: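 p53RE-bla cells, seeded at 4,000 per well and rested 5 h at 37 C/5% CO2, received compounds in DMSO for 16 h at 37 C. CellTiter-Glo was then added, and luminescence was read after 30 min at room temperature to gauge cytotoxicity.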

[3] = qHTS assay for small molecules that induce genotoxicity in human embryonic kidney cells expressing luciferase-tagged ATAD5 - cell viability (AID 651634; calls by dose curve; further: nearly all actives have a fitted effect of over 25% in size; further: potency means the concentration at half of the fitted maximal effect)
In short: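 Cells (HEK293T, luciferase-tagged ATAD5) are seeded at 2,000 per well, dosed with compound or DMSO vehicle, and incubated 15.5 hr at 37C and 5% CO2. CellTiter-Fluor is added for 30 min before fluorescence is measured.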

[4] = qHTS assay for small molecule disruptors of the mitochondrial membrane potential (AID 720635); further: potency means the concentration at half of the fitted maximal effect
In short: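 HepG2 cells (2,000/well) attached overnight at 37C, then took compound for 1 hr at 37C, 5% CO2. Mito-MPS dye was added for 30 min; fluorescence was read at 490/535 nm (monomers) and 540/590 nm (aggregates).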

[5] = qHTS assay to test for compound auto fluorescence at 590 nm (red) in HepG2 cells (AID 720674)
In short: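 Rose Bengal sodium served as the red fluorophore standard. HepG2 monolayers (overnight attachment, MEM with 10% FBS) were exposed to test compounds for 1 hr at 37 C and read at Ex 540/Em 590 nm.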

[6] = qHTS assay to test for compound auto fluorescence at 535 nm (green) in HepG2 cells (AID 720675)
[7] = qHTS assay to test for compound auto fluorescence at 590 nm (red) in HEK293 cells (AID 720679)
In short: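 HEK293 cells (2,000/well, medium with 10% dialyzed FBS) attached for 4-5 hr at 37C, received 23 nL compound and were incubated overnight at 37C, 5% CO2. Red fluorescence was then read at 540/590nm Ex/Em, referenced to Rose Bengal sodium.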

[8] = qHTS assay for small molecule disruptors of the mitochondrial membrane potential - cell viability (AID 720634; calls by dose curve; further: nearly all actives have a fitted effect of over 20% in size; further: potency means the concentration at half of the fitted maximal effect)
In short: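 Cytotoxicity was measured by ATP quantitation in HepG2 wells that had first been treated with compound for 1 hr and stained with m-MPI dye; CellTiter-Glo incubation was 30 min at room temperature.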

[9] = qHTS assay to test for compound auto fluorescence at 460 nm (blue) in HEK293 cells (AID 720678)
In short: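 HEK293 cells (2,000 per well, medium with 10% dialyzed FBS) attached for 4-5 hr at 37C, then received compound and stood overnight at 37C, 5% CO2. Blue fluorescence was read at Ex/Em 405/460 nm and expressed relative to triamterene.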
On the % scale 0 is the no-effect control and ±100 the full control effect.

Cc1cc(C)c(C2=C(OC(=O)CC(C)(C)C)C3(CCCC3)OC2=O)c(C)c1
active: Potency [4] 12.8 µM
inactive: Potency [1] | Potency [2] | Potency [3] | outcome [5] | outcome [6] | outcome [7]

CC(C)N1C(=O)N(c2ccccc2)CSC1=NC(C)(C)C
active: Potency [8] 15.4 µM | Potency [4] 38.6 µM
inactive: Potency [1] | Potency [3] | outcome [5] | outcome [6] | Potency [9] | outcome [7]

O=S(=O)(c1ccc(Cl)cc1)c1ccc(Cl)cc1
active: Potency [4] 4.92 µM
inactive: Potency [1] | Potency [2] | Potency [3] | outcome [5] | outcome [6] | Potency [9] | outcome [7]

CCc1nn(C)c(C(=O)NCc2ccc(C(C)(C)C)cc2)c1Cl
inactive: Potency [1] | Potency [3] | outcome [5] | outcome [6] | outcome [7]
active: Potency [8] 12.2 µM | Potency [4] 15.4 µM

ClC1=C(Cl)[C@]2(Cl)[C@@H]3[C@@H]4C[C@@H]([C@H]5O[C@@H]45)[C@@H]3[C@@]1(Cl)C2(Cl)Cl
active: Potency [2] 30.6 µM | Potency [4] 19.3 µM
inactive: Potency [1] | Potency [3] | outcome [5] | outcome [6] | outcome [7]

CC(C)CC(C)Nc1ccc(Nc2ccccc2)cc1 (stereo not given)
active: Potency [2] 53.5 µM | Potency [8] 23.9 µM | Potency [4] 13.4 µM
inactive: Potency [1] | outcome [5] | outcome [6] | Potency [9] | outcome [7]

CCCCOCN(C(=O)CCl)c1c(CC)cccc1CC
inactive: Potency [1] | Potency [2] | Potency [3] | outcome [5] | outcome [6] | Potency [9] | outcome [7]

CC1CCC(C(C)C)C(OC(=O)c2ccccc2N)C1 (stereo not given)
active: Potency [2] 26.6 µM and 60.3 µM | Potency [4] 13.3 µM and 17 µM
inactive: Potency [1] | Potency [3] | outcome [5] | outcome [6] | Potency [9] | outcome [7]

CC(C)(C)C(O)/C(=C\c1ccc(Cl)cc1Cl)n1cncn1 (stereo not given)
active: Potency [4] 10.4 µM
inactive: Potency [1] | Potency [2] | outcome [5] | outcome [6] | outcome [7]

Clc1ccc(CCC(Cn2ccnc2)Sc2c(Cl)cccc2Cl)cc1 (stereo not given)
inactive: Potency [1] | Potency [3] | Potency [8] | fluorescence, relative to Rose Bengal [5] -0.283% [at 18.6 µM] | fluorescence, % of fluorescein control [6] -0.0029% [at 18.6 µM] | fluorescence, % of triamterene [9] 0.0582% [at 18.6 µM] | fluorescence, % of fluorescent control [7] 0.0698% [at 18.6 µM]

CCCN(CCC)c1c([N+](=O)[O-])cc(S(N)(=O)=O)cc1[N+](=O)[O-]
active: Potency [3] 54.5 µM | Potency [8] 32.7 µM | Potency [4] 3.67 µM
inactive: Potency [1] | outcome [5] | outcome [6] | Potency [9] | outcome [7]

ClCc1ccc(Cl)cc1Cl
inactive: Potency [1] | Potency [2] | Potency [8] | outcome [5] | outcome [6] | Potency [9] | outcome [7]

CC[C@H](C)[C@H]1O[C@]2(C=C[C@@H]1C)C[C@@H]1C[C@@H](C/C=C(\C)[C@@H](O[C@H]3C[C@H](OC)[C@@H](O[C@H]4C[C@H](OC)[C@@H](O)[C@H](C)O4)[C@H](C)O3)[C@@H](C)/C=C/C=C3\CO[C@@H]4[C@H](O)C(C)=C[C@@H](C(=O)O1)[C@]34O)O2
inactive: Potency [1] | Potency [8] | outcome [5] | outcome [6] | outcome [7]
active: Potency [2] 14.4 µM | Potency [4] 28.7 µM

O=c1[nH]c2ccccc2n1C1CCN(CCCC(c2ccc(F)cc2)c2ccc(F)cc2)CC1
active: Potency [2] 23.7 µM and 61.1 µM | Potency [3] 29.8 µM and 54.5 µM
inactive: Potency [1] | outcome [5] | outcome [6] | Potency [9] | outcome [7]

Oc1c(Cl)c(Cl)cc(Cl)c1Cl
inactive: Potency [1] | Potency [2] | Potency [8] | outcome [5] | outcome [6] | Potency [9] | outcome [7]
active: Potency [4] 5.3 µM

Oc1ccc(C2(c3ccc(O)cc3)CCCCC2)cc1
inactive: Potency [1] | Potency [3] | Potency [8] | outcome [5] | outcome [6] | Potency [9] | outcome [7]
active: Potency [4] 16.3 µM

Fc1cccc(Cl)c1CCl
inactive: Potency [1] | Potency [3] | Potency [8] | outcome [5] | outcome [6] | Potency [9] | outcome [7]

CCOCn1c(-c2ccc(Cl)cc2)c(C#N)c(Br)c1C(F)(F)F
inactive: Potency [1] | outcome [5] | outcome [6] | Potency [9] | outcome [7]
active: Potency [2] 30.6 µM | Potency [4] 0.0486 µM

Clc1ccc(CSC(Cn2ccnc2)c2ccc(Cl)cc2Cl)cc1 (stereo not given)
inactive: Potency [1] | Potency [3] | Potency [8] | fluorescence, relative to Rose Bengal [5] -0.0239% [at 18.6 µM] | fluorescence, % of fluorescein control [6] -0.0068% [at 18.6 µM] | fluorescence, % of triamterene [9] -0.071% [at 18.6 µM] | fluorescence, % of fluorescent control [7] 0.517% [at 18.6 µM]

Oc1ccc2ccc3cccc4ccc1c2c34
inactive: Potency [1] | Potency [2] | Potency [3] | outcome [5] | outcome [6] | outcome [7]
active: Potency [4] 2.73 µM

OC(c1ccc(Cl)cc1)(c1ccc(Cl)cc1)C(Cl)(Cl)Cl
active: Potency [2] 61.1 µM | Potency [4] 6.11 µM
inactive: Potency [1] | outcome [5] | outcome [6] | outcome [7]

CC1(C)CC/C(=C/c2ccc(Cl)cc2)C1(O)Cn1cncn1 (stereo not given)
inactive: Potency [1] | Potency [3] | Potency [8] | outcome [5] | outcome [6] | Potency [9] | outcome [7]

S=C(SSC(=S)N1CCCCC1)N1CCCCC1
inactive: Potency [3] | Potency [8] | Potency [4] | outcome [5] | outcome [6] | outcome [7]
active: Potency [1] 29.8 µM

CCCCCCCCCCCCCCCCCCn1cc[n+](C)c1
active: Potency [4] 9.63 µM
inactive: Potency [1] | Potency [3] | outcome [5] | outcome [6] | Potency [9] | outcome [7]

Cc1cc(N=Nc2ccccc2C)ccc1N
inactive: outcome [5] | outcome [6] | Potency [9] | outcome [7]
active: Potency [1] 6.11 µM and 6.86 µM | Potency [3] 48.6 µM | Potency [8] 19.3 µM and 15.4 µM | Potency [4] 15.4 µM and 30.6 µM

CCCCCCCCCC[N+](C)(C)CCCCCCCCCC
active: Potency [2] 26.6 µM and 61.1 µM | Potency [4] 8.41 µM and 24.3 µM
inactive: Potency [1] | outcome [5] | outcome [6] | outcome [7]
26.6 µM (active) and inactive: Potency [8]

Cc1cc(SCc2sc(-c3ccc(C(F)(F)F)c(F)c3)nc2C)ccc1OCC(=O)O
inactive: Potency [1] | outcome [5] | outcome [6] | Potency [9] | outcome [7]
active: Potency [2] 48.6 µM

O=C(CCl)Nc1ccccc1
active: Potency [3] 48.6 µM
inactive: Potency [1] | Potency [8] | outcome [5] | outcome [6] | Potency [9] | outcome [7]

CCCCCCCCCCCCCCC(Br)C(=O)O (stereo not given)
active: Potency [2] 54.5 µM
inactive: Potency [1] | Potency [8] | outcome [5] | outcome [6] | outcome [7]

COc1ccc(N)cc1N
inactive: Potency [1] | outcome [5] | outcome [6] | Potency [9] | outcome [7]
active: Potency [2] 22.4 µM and 33 µM | Potency [8] 63.1 µM and 29.4 µM | Potency [4] 1.78 µM and 4.15 µM
